Laboratory results: PubChem BioAssay AID488966 (Southern Research Specialized Biocontainment Screening …, 2010)
Several values for one entry are separate records, joined by “and”; a condition that tells them apart may be missing. Equal entries are not always repeated. About 55 (0.02%) of roughly 340,000 compounds were called active.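 The calls were made as follows: active = phage lysis inhibition, versus mean bacterial control, above a set limit; inconclusive = no clear call, values can overlap the other calls; inactive = the rest.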 Only a sample is shown. Entries with a potency or affinity are not part of this list.

Assay: inhibition of K1F phage lysis, E. coli UTI89, bacterial capsule biogenesis inhibitors, alamar blue (AID 488966);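 also: capsule biogenesis inhibitors block K1F phage lysis so surviving cells raise fluorescence; higher fluorescence means more inhibition of phage lysis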
Details: 2 h; inhibition: at 100 µM, stronger effect = higher value unless noted; series mostly up to 300 µM

inhibition, inactive:
CC(C)OCCCNC(=O)c1cc(-c2cccs2)nc2ccccc12 0.22%
COc1ccc(NC(=O)C2CCC(C)(C(=O)O)C2(C)C)cc1 (stereo unspecified)
CC1(C(=O)O)CCC(C(=O)Nc2ccccc2)C1(C)C (stereo unspecified) 0.32%
CC(=O)c1ccccc1OCCCOc1cccc2cccnc12 0.48%
O=C(Nc1ccc(Br)cc1)c1ccc2ncsc2c1
O=C(Nc1ccc(F)cc1)c1ccc2ncsc2c1 0.29%
O=C(O)c1cc(-c2ccccc2)nn1CC1CC(c2cccnc2)=NO1 (stereo unspecified) 1.3%
O=C(NCc1ccccc1)C1CCCN(S(=O)(=O)c2ccc(Br)cc2)C1 (stereo unspecified) 1.64% [at 50 µM, stronger effect = higher value]
CC(C)(C)c1ccc(OCC(O)CN(CCO)CC(O)Cn2ccc3ccccc32)cc1 (stereo unspecified) 0.2%
CC1(c2ccccc2)NC(=O)N(NC(=O)CSc2n[nH]c(N)n2)C1=O (stereo unspecified) 0.72%
COc1ccc(S(=O)(=O)N2CCN(c3ccccc3OC)CC2)cc1 0.03%
Cc1ccc(C)c(NC(=O)COC(=O)CCc2ccc(S(=O)(=O)N3CCOCC3)cc2)c1 -0.17%
CC(=O)Nc1cccc(-c2nnc(SCC(=O)N3CCCCC3)n2C)c1 0.94%
COc1ccccc1OCC(O)CN1CCN(CC(=O)Nc2c(C)cccc2C)CC1 (stereo unspecified) 3.11% and 2.01%
Cc1ccc(NC(=O)CCC(=O)NNC(=O)COc2cccc3ccccc23)c(C)c1 -0.27%
Cc1cc(C)c(NC(=O)COc2nncc3ccccc23)c(C)c1 -1.44%
CC(C)NC(=O)COc1cccc2ccccc12 1.21%
CC(CCc1ccccc1)NC(=O)CN1CCOc2ccccc21 (stereo unspecified) 0.85%
CSc1ccc(CN(C)CC(=O)Nc2ccc(NC(C)=O)cc2)cc1 -0.1%
COc1ccc(-c2nc(NCCCN(C)C)c3ccccc3n2)cc1 5.55%
CCN(CC)CCCNc1nc(-c2ccccc2)nc2ccccc12 0.145% [at 50 µM, stronger effect = higher value]
O=C(O)CCCC(=O)Nc1cccc(C(=O)Nc2ccccc2C(=O)O)c1 1.41%
O=C1c2ccccc2C(=O)c2c(Nc3ccc(CCO)cc3)ccc(O)c21 -1.03% [at 50 µM, stronger effect = higher value]
O=C1c2cccc(NCCCNCCO)c2C(=O)c2cccc(NCCCNCCO)c21
Cc1cccc(CSC(=N)N)c1 7.29%
N=C(N)SCCc1cnc[nH]1 1.68%
